Data taken from PubChem BioAssay (EPA / NIEHS).
Several values for one entry are separate records, joined by “and”; a condition that tells them apart may be missing. Identical values can stand only once. Records with an inconclusive call do not appear. A structure can be active in one record and inactive in another. Activity calls are given as the source filed them. How the source made its calls, unless noted: active means hit-call score of the fitted dose curve at least 0.9, where 1 is the maximum; inconclusive means response in the unintended direction; inactive means score below 0.9.

Columns and labels:
[1] = molecular target: Steroid hormone receptor ERR1 (Homo sapiens) (UniProt P11474); assay: ATG_ERRa_TRANS: Attagene TRANS-FACTORIAL HepG2 Assay for human Estrogen-Related Receptor alpha (ERRa) (AID 2282971); details: HepG2 Attagene TRANS reporter, ERRa transactivation
Steroid hormone receptor ERR1 (Homo sapiens), sequence (P11474 whole entry, looked up, the tested form may be a part): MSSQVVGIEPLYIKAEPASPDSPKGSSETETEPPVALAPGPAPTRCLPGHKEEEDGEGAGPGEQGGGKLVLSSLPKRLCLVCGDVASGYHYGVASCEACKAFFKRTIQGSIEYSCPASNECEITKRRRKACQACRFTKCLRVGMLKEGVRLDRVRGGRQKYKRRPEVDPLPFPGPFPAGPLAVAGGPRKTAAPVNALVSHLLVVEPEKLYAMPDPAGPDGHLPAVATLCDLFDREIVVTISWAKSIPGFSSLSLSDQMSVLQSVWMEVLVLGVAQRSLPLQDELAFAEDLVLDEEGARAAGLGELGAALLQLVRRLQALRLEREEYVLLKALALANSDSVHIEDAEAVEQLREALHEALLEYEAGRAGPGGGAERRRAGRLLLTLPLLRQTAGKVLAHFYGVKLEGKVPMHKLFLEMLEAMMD
In short: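 HepG2 cells were transiently transfected with multiple GAL4-UAS reporter units, then dosed with compound for 24 h. Total RNA was reverse-transcribed, reporter cDNA PCR-amplified and fluorescently labelled, and fragments resolved by capillary electrophoresis; induction was compared with DMSO.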

[2] = molecular target: X-box-binding protein 1 (Homo sapiens) (UniProt P17861); assay: ATG_Xbp1_CIS: Attagene CIS-FACTORIAL HepG2 Assay for human X-box Binding Protein 1 (XBP1) (AID 2282972; active means hit-call score of the fitted dose curve at least 0.9, where 1 is the maximum; inactive means score below 0.9); details: HepG2 XBP1 cis-element reporter, Attagene multiplex; actives raise or lower the signal
X-box-binding protein 1 (Homo sapiens), sequence (P17861 whole entry, looked up): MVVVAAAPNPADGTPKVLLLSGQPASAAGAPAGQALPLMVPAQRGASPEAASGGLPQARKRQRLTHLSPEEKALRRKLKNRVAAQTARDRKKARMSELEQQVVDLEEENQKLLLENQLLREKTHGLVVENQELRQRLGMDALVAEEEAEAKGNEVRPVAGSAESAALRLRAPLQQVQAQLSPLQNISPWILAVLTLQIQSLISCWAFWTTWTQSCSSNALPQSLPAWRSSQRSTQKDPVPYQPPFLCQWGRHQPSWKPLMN
In short: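 After a 24-hour chemical exposure of HepG2 cells carrying cis-regulated reporters, reporter mRNA levels are assessed. Quantification uses RT-PCR, 6-FAM labelling and capillary electrophoresis. Gain- or loss-of-signal is fitted against DMSO.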

[3] = ATG_M_19_TRANS: Attagene TRANS-FACTORIAL HepG2 Assay for M19 Transcription Factor (Internal Marker) (AID 2282974); details: HepG2 Attagene TRANS-FACTORIAL M19 internal marker reporter
In short: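 Transfected HepG2 (GAL4-UAS MRTUs), 24 h compound, TriZol RNA, DNase-treated RT, reporter PCR, FAM label, HpaI digest, CE fluorescence; gain vs DMSO.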

[4] = molecular target: Glucocorticoid receptor (Homo sapiens) (UniProt P04150); assay: ATG_GR_TRANS: Attagene TRANS-FACTORIAL HepG2 Assay for human Glucocorticoid Receptor (GR) (AID 2282978); details: HepG2 Attagene TRANS GR reporter, mRNA transcription;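 further: activators score as hits since higher reporter transcript over DMSO is fitted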
Glucocorticoid receptor (Homo sapiens), sequence (P04150 whole entry, looked up): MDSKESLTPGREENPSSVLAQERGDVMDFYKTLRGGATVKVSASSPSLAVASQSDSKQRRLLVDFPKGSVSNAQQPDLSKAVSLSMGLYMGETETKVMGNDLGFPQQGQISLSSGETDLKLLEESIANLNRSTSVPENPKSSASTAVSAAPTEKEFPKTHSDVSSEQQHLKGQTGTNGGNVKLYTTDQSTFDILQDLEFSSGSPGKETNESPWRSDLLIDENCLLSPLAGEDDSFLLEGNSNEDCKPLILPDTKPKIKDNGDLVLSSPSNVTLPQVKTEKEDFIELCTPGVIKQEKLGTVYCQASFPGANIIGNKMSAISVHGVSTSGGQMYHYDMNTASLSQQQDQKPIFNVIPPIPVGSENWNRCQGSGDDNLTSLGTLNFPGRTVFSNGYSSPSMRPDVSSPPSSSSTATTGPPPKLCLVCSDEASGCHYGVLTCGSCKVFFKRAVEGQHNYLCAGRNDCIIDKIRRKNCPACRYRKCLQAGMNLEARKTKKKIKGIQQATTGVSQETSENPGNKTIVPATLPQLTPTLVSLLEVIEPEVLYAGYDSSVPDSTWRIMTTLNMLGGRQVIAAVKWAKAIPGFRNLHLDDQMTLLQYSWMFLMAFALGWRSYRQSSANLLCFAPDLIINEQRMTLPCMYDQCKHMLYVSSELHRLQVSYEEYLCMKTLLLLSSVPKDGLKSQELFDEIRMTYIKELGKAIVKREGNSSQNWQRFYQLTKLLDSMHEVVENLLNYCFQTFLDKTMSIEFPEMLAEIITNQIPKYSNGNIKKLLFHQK
In short: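 After 24 h incubation with test chemical, transfected HepG2 cells were lysed for RNA; reporter cDNA was amplified, FAM-labelled, HpaI-digested and sized on a capillary analyser. Signal gain relative to DMSO was scored.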

[5] = molecular target: Bile acid receptor (Homo sapiens) (UniProt Q96RI1); assay: ATG_FXR_TRANS: Attagene TRANS-FACTORIAL HepG2 Assay for Farnesoid X Receptor (FXR) (AID 2282979); details: HepG2 Attagene TRANS FXR-GAL4 reporter transcription;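 further: hits raise reporter mRNA above DMSO so AC50 marks FXR activation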
Bile acid receptor (Homo sapiens), sequence (Q96RI1 whole entry, looked up, the tested form may be a part): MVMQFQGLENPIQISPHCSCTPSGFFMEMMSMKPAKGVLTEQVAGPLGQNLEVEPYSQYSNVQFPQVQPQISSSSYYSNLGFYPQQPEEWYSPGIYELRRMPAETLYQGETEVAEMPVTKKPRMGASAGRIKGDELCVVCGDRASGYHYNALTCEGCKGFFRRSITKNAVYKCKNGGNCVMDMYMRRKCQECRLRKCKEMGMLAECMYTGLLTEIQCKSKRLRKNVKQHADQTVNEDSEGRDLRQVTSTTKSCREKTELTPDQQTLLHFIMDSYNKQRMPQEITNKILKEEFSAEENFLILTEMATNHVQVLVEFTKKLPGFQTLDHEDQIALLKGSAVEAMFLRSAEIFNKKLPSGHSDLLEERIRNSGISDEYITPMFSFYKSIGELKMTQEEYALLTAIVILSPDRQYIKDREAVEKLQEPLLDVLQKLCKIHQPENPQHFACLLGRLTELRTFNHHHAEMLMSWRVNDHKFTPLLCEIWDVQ
In short: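 Chimeric FXR-GAL4 activity in transiently transfected human HepG2 liver cells is scored as induction of reporter mRNA after 24 h of dosing. Detection uses RT-PCR with fluorescent labelling and capillary electrophoresis, with DMSO serving as baseline.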

[6] = molecular target: Oxysterols receptor LXR-alpha (Homo sapiens) (UniProt Q13133); assay: ATG_LXRa_TRANS: Attagene TRANS-FACTORIAL HepG2 Assay for human Liver X Receptor alpha (LXRa) (AID 2282980); details: HepG2 Attagene TRANS reporter, LXRa transactivation
Oxysterols receptor LXR-alpha (Homo sapiens), sequence (Q13133 whole entry, looked up): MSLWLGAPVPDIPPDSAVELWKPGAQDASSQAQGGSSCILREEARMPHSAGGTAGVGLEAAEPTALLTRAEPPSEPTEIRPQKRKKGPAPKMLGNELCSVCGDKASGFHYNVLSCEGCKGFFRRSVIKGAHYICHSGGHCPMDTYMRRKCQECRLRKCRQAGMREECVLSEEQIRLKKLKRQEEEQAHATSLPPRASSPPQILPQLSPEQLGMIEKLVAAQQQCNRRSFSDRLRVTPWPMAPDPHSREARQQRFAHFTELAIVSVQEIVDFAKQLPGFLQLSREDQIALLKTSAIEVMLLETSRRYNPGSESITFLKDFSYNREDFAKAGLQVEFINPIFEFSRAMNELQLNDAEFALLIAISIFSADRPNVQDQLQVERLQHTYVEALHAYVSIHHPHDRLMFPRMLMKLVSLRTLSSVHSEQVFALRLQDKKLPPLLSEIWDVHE
In short: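 Transient HepG2 transfectants, 24 h dosing, RT-PCR/CE mRNA reporter quantitation; gain-of-signal vs DMSO.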

[7] = molecular target: Estrogen-related receptor gamma (Homo sapiens) (UniProt P62508); assay: ATG_ERRg_TRANS: Attagene TRANS-FACTORIAL HepG2 Assay for human Estrogen-Related Receptor gamma (ERRg) (AID 2282977); details: HepG2 Attagene TRANS reporter, ERRg transactivation;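 further: hits increase reporter signal over DMSO so potencies reflect activators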
Estrogen-related receptor gamma (Homo sapiens), sequence (P62508 whole entry, looked up, the tested form may be a part): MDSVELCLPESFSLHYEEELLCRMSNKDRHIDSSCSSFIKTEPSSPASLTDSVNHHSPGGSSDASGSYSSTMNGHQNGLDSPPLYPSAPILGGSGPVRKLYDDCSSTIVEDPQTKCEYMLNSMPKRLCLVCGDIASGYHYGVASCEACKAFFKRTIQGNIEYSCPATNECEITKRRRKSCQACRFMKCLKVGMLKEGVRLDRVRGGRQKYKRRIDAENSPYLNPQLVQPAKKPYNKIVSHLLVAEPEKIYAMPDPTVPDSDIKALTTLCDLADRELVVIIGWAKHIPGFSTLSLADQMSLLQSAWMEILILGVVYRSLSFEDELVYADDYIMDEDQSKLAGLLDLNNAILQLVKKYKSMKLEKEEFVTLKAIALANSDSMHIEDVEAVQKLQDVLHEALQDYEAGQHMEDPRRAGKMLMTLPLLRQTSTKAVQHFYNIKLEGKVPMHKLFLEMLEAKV
In short: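 HepG2 cells transiently transfected with multiplexed GAL4-UAS reporter units and chimeric NR-Gal4 constructs were exposed to test chemicals for 24 h. Reporter mRNA was measured by RT-PCR, 6-FAM primer extension, HpaI digestion and capillary electrophoresis; gain-of-signal versus DMSO.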

[8] = molecular target: Oxysterols receptor LXR-beta (Homo sapiens) (UniProt P55055); assay: ATG_LXRb_TRANS: Attagene TRANS-FACTORIAL HepG2 Assay for human Liver X Receptor beta (LXRb) (AID 2282981); details: HepG2 Attagene TRANS GAL4-LXRb reporter, mRNA
Oxysterols receptor LXR-beta (Homo sapiens), sequence (P55055 whole entry, looked up, the tested form may be a part): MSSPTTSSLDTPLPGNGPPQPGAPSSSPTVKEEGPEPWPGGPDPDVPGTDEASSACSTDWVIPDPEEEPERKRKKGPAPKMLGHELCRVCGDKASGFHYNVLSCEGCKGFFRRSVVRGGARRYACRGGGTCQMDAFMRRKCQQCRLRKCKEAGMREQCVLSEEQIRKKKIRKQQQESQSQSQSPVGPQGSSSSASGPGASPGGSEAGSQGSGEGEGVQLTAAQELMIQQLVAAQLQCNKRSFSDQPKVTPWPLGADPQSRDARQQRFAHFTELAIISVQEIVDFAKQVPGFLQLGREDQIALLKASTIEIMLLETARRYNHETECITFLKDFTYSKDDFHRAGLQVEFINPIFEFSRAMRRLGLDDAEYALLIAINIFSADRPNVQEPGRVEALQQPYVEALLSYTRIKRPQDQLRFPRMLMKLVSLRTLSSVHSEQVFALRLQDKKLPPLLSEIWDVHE
In short: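 Cells: HepG2, transiently transfected with GAL4-UAS reporter units plus LXRb-Gal4 fusion. Treatment: 24 h. Detection: reporter mRNA by RT-PCR, 6-FAM labelling, HpaI digestion, capillary electrophoresis.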

[9] = molecular target: Hepatocyte nuclear factor 4-alpha (Homo sapiens) (UniProt P41235); assay: ATG_HNF4a_TRANS: Attagene TRANS-FACTORIAL HepG2 Assay for human Hepatocyte Nuclear Factor 4 alpha (HNF4a) (AID 2282982); details: HepG2 HNF4a transactivation reporter, mRNA readout
Hepatocyte nuclear factor 4-alpha (Homo sapiens), sequence (P41235 whole entry, looked up): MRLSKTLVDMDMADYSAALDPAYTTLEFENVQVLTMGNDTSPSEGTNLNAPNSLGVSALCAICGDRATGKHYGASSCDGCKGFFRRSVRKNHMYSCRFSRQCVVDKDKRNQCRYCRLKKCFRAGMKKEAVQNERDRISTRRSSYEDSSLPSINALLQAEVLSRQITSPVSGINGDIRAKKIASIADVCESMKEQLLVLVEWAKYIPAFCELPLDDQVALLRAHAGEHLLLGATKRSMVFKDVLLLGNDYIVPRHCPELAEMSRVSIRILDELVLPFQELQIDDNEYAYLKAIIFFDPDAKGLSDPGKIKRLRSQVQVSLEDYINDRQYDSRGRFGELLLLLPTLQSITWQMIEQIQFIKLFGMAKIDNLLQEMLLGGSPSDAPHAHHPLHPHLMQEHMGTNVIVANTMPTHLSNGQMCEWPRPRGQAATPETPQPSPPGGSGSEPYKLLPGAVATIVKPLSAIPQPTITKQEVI
In short: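 Transfected HepG2 reporter cells are dosed for 24 h; reporter RNA is reverse-transcribed, amplified, fluorescently labelled and HpaI-digested before CE sizing. Positive-direction fit against DMSO.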

[10] = ATG_GAL4_TRANS: Attagene TRANS-FACTORIAL HepG2 Assay for GAL4 (Internal Marker) (AID 2282976); details: HepG2 Attagene TRANS GAL4 internal marker reporter
In short: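 Fluorescence from capillary electrophoresis of labelled RT-PCR products quantifies reporter mRNA induction after 24 h dosing of HepG2 cells carrying transfected GAL4-UAS reporter transcription units. Vehicle DMSO serves as baseline.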

Measured: AC50

Nc1ccc(Cl)cc1C(=O)c1ccccc1
inactive: [1] | [2] | [3] | [4] | [5]

C=CC#N
inactive: [1] | [2] | [3] | [6]

CN(C)P(=O)(N(C)C)N(C)C
not listed: [4] | [10]
inactive: all other assays above

c1ccc(N=NNc2ccccc2)cc1
inactive: [1] | [7] | [6] | [9]
active: [2] 108 µM

COP(=O)(OC)OC
inactive: [1] | [2] | [7] | [6] | [8] | [9]

CC(=O)c1cc(C(C)(C)C)cc2c1CCC2(C)C
inactive: [1] | [3] | [4] | [6] | [8]
active: [2] 75.2 µM

COc1cc(-c2ccc(N)c(OC)c2)ccc1N
active: [2] 27.7 µM and 33.6 µM
inactive: [1] | [3] | [7] | [8] | [9]

COc1ccc(C=O)cc1OC
inactive: [1] | [2] | [3] | [8] | [9]

Cl/C=C\C[N+]12CN3CN(CN(C3)C1)C2
inactive: [1] | [2] | [3] | [5] | [8] | [9]

O=C(c1ccccc1)C(Cl)Cl
active: [2] 25.1 µM
not listed: [4] | [6] | [10]
inactive: all other assays above

CC(=O)[O][Hg][c]1ccccc1
inactive: [1] | [4] | [5] | [6] | [8]
active: [2] 3.71 µM

CCCCOCCOC(C)=O
inactive: [1] | [2] | [3] | [10] | [6]

CCN(CC)C(=O)Cl
not listed: [3] | [4] | [6]
inactive: all other assays above

BrCCBr
not listed: [5] | [9] | [10]
inactive: all other assays above

CC(C)c1ccc(CO)cc1
inactive: [1] | [2] | [3] | [5] | [6]

O=C(O)C(F)(F)C(F)(F)C(F)(F)C(F)(F)C(F)(F)C(F)(F)C(F)(F)C(F)(F)C(F)(F)C(F)(F)F
active: [2] 26.7 µM | [6] 57.2 µM
inactive: [1] | [2] | [3] | [7] | [5] | [6] | [8] | [9]

C[C@]12CCC(=O)C[C@@H]1CC[C@@H]1[C@@H]2CC[C@]2(C)[C@@H](O)CC[C@@H]12
inactive: [1] | [2] | [3] | [4] | [6] | [8]

COP(=S)(OC)Oc1ccc(S(=O)(=O)N(C)C)cc1
not listed: [4] | [5] | [10]
inactive: all other assays above

COP(=S)(OC)Oc1c(Cl)cc(C)cc1Cl
inactive: [1] | [2] | [3] | [10] | [4] | [8]

COc1cccc(C=O)c1
inactive: [1] | [2] | [3] | [10] | [7] | [9]

CCOP(=S)(OCC)SCCS(=O)(=O)CC
not listed: [9] | [10]
inactive: all other assays above

Nc1cccc(Cl)c1
inactive: [1] | [2] | [3] | [7] | [8]

CC1(C)CCC(Cc2ccc(Cl)cc2)C1(O)Cn1cncn1 (stereo not given)
inactive: [1] | [2] | [3] | [5] | [6] | [8]

NC(=O)O
not listed: [4] | [5]
inactive: all other assays above

COC[C@H](C)N(C(=O)CCl)c1c(C)csc1C
inactive: [1] | [2] | [5] | [8]

CC(C#N)CCC#N (stereo not given)
inactive: [1] | [2] | [3] | [8] | [9]

ClCCBr
inactive: [1] | [2] | [10] | [7] | [6]

CCC(C)(C)c1ccc(O)c(C(C)(C)CC)c1
active: [5] 49.5 µM | [6] 9.67 µM | [8] 23.6 µM
not listed: [7] | [10]
inactive: all other assays above

CCc1ccccc1C
not listed: [1] | [10]
inactive: all other assays above

ClCC(Cl)CCl
inactive: [2] | [3] | [7] | [4] | [6]

O=[N+]([O-])c1c(Cl)c(Cl)cc(Cl)c1Cl
inactive: [2] | [3] | [7]

O=C1CCCN1
inactive: [2] | [3] | [4] | [5] | [6]

CCC(=O)C(CC(C)N(C)C)(c1ccccc1)c1ccccc1 (stereo not given)
inactive: [2] | [3] | [4] | [5] | [6] | [8]

O=C(O)C(Cl)(Cl)Cl
inactive: [2] | [3] | [10] | [6] | [8] | [9]

O=C(Nc1ccc2[nH]ccc2c1)c1cc2cc(F)ccc2n1Cc1cccc(F)c1
inactive: [3] | [7] | [5] | [9]
active: [2] 14.1 µM
